Measurements from paper PMC7819943, “Rice protein-binding microarrays: a tool to detect cis-acting elements near promoter regions in rice”.
In all, about 39,000 sequences were measured (“fluorescence intensity (a.u.)”: median about 4,300, highest 2% from about 39,000 on). Many of the other results were omitted from the sample, so the highest values are more common in it than they were.

biological target: T1, OsSMF1 (Oryza sativa, UniProt Q6ZLB0 1-436); assay: protein-binding microarray (RPBM); PBS, 2% BSA, 51.3 ng/ul salmon testes DNA, 50 uM zinc acetate, 200 nM TF, 25 C, 1 h; high values mean tight binding; settings: protein: recombinant; tags: N-terminal polyhistidine and DsRed monomer fusion (pET32a); chain copies: 2; label: CyDye5-dUTP incorporated in the synthesized complementary strand; 3' TTTTT single-stranded linker to array surface; dsDNA, one strand shown
T1 sequence: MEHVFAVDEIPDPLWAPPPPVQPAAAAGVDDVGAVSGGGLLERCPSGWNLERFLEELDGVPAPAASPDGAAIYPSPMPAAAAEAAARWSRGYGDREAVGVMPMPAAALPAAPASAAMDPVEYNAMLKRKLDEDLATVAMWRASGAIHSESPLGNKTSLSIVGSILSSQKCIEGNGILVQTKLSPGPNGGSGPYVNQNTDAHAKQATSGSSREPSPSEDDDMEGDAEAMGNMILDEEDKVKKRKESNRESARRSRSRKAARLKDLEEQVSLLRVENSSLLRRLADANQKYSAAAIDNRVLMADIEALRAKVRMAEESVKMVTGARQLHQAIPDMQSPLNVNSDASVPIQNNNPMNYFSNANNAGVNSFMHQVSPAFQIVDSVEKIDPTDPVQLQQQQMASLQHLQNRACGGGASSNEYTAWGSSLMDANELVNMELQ
In short: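 Polyhistidine-tagged DsRed fusions of transcription factors, joined at the N-terminus, were expressed in E. coli BL21-CodonPlus and isolated on Ni–NTA. They were incubated at 200 nM for 1 h at 25 °C on a custom Agilent array, double-stranded and BSA-blocked, in PBS with 2% BSA, salmon testes DNA and 50 µM zinc acetate. The binding signal is per-feature fluorescence intensity (arbitrary units) read on an Axon 4000B scanner after washing.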

Sequence	binding signal
GGCCGCTGATCTACGTGGCGGCAGTTCGGTACAGGTGGTGCGGAGTCACCTAGTGCAG	10500 fluorescence intensity (a.u.)
ACTATAATTCATGGGATTATGTGCCAGCAGTCATAATATCCGGAGTCACCTAGTGCAG	3180 fluorescence intensity (a.u.)
GTTTTGGTATTGGCTATAAAATGACATGGATGTTATTGGACGGAGTCACCTAGTGCAG	4760 fluorescence intensity (a.u.)
AGCAGTAACCACGAAAGCGCTCGGCTCCACACGCCACGCACGGAGTCACCTAGTGCAG	3280 fluorescence intensity (a.u.)
AGCTAAAATAAACTTTACCAAATTTTGGCAATGCCAAAATCGGAGTCACCTAGTGCAG	51800 fluorescence intensity (a.u.)
GCCATCCTCACGCACACGCCACGTGCTCGACGAAATGCCGCGGAGTCACCTAGTGCAG	4190 fluorescence intensity (a.u.)
TGGAGGGCAGTTTCGCTGACGTGGCGGTGTTGACCTAGTGCGGAGTCACCTAGTGCAG	34200 fluorescence intensity (a.u.)
ACATCACCACCCACCTCACCCTGCCGCTCCCGAGCGCGATCGGAGTCACCTAGTGCAG	4000 fluorescence intensity (a.u.)
CGAGGCGGGGTGCACCTTCATGGTCAGTGGCCCGTGGTTCCGGAGTCACCTAGTGCAG	4270 fluorescence intensity (a.u.)
ACAGGTGCACGCACACGTGCCGCATCAACCAGACAGCCACCGGAGTCACCTAGTGCAG	3360 fluorescence intensity (a.u.)
ATGAACTCATGCAACATTACTGGCTGATGCATCAACTTTACGGAGTCACCTAGTGCAG	3270 fluorescence intensity (a.u.)
GTCGTCTAGTAGTAGTAGCCTACCACCACCTCCCTCGGCGCGGAGTCACCTAGTGCAG	3230 fluorescence intensity (a.u.)
GTCAGTGTGGCCACGTCAGCATCCTCTCTTTTCCTCTCTTCGGAGTCACCTAGTGCAG	40800 fluorescence intensity (a.u.)
TTATATTTTAATTAAAACTATTATAATACACAATACGTCACGGAGTCACCTAGTGCAG	7060 fluorescence intensity (a.u.)
CTCCTGGTACGCCTCGCTCAGCTCGTCCACCGTCGCCTCCCGGAGTCACCTAGTGCAG	3750 fluorescence intensity (a.u.)
ATAGTTGTGATTAGATTGTGACGTACACAATGAGTATGCACGGAGTCACCTAGTGCAG	5250 fluorescence intensity (a.u.)
CGGAGACGGGAGGCGAGGCGAGCGGCGCCGCGGAACGGGACGGAGTCACCTAGTGCAG	18600 fluorescence intensity (a.u.)
ACCACTGTTTGTGGAGTGTGTGCACACACCACCTCCGATGCGGAGTCACCTAGTGCAG	3810 fluorescence intensity (a.u.)
AGAGAAAGGAAGGGAAGAGAGAGGGTGATGACGTGGCGACCGGAGTCACCTAGTGCAG	35600 fluorescence intensity (a.u.)
CAGTGCTAGGGAAGCGACCAATGATGGATAGTGGGAGGCACGGAGTCACCTAGTGCAG	45600 fluorescence intensity (a.u.)
GAAACCTGATGATGCTTGATGGAAATCCATTAGACAGCGTCGGAGTCACCTAGTGCAG	4580 fluorescence intensity (a.u.)
AGTTTTGTACGCATGTGTGGCGCTGACGTCATGCCCGATCCGGAGTCACCTAGTGCAG	18000 fluorescence intensity (a.u.)
CAAATTTTAATCCTAGAAAAGCTTATATTTGAAGGAGAAGCGGAGTCACCTAGTGCAG	31100 fluorescence intensity (a.u.)
GTGGAGGCGAGGCGGCGAGAGGCGGGTAGCAGTGGAGGAGCGGAGTCACCTAGTGCAG	3430 fluorescence intensity (a.u.)
CGTACAACGGGTGTGTGTTTGGAGCCTGTAGCATGTGGTGCGGAGTCACCTAGTGCAG	4250 fluorescence intensity (a.u.)
GGCTGCTCATTGTCGTCTCATCTGGGCTTTTCAATGGGCTCGGAGTCACCTAGTGCAG	53700 fluorescence intensity (a.u.)
TCCCCTCGCGGCGAACGCGCGCGCGCAACGAGAAGCCAAGCGGAGTCACCTAGTGCAG	3200 fluorescence intensity (a.u.)

Sequence	binding signal
AAACTGGCAAACGCGTCACATGAGTTTTACCTACCAATGTCGGAGTCACCTAGTGCAG	3230 fluorescence intensity (a.u.)
GCCATCTGACAACCAGTAAATGTACTGTCCACCGGGCCAACGGAGTCACCTAGTGCAG	6470 fluorescence intensity (a.u.)
CTGCGGTTGCATTGCATGGAGATGGACCCTCAACCAGCTACGGAGTCACCTAGTGCAG	3700 fluorescence intensity (a.u.)
AACCACCCTCCGCCGCCGCCGCCGCTCGCCGTAGTCACCTCGGAGTCACCTAGTGCAG	3180 fluorescence intensity (a.u.)
GGCTATTGGGAGCCACGTCAGCCGGTGGCCTCCGCCATCGCGGAGTCACCTAGTGCAG	22600 fluorescence intensity (a.u.)
TCCTCCTCTCCTCCACACATCCAGGCAGGCAACACAAGAACGGAGTCACCTAGTGCAG	41800 fluorescence intensity (a.u.)
TAAACTCTTTCTGTGAGTCAGCACAATAGCCCATCGTGCCCGGAGTCACCTAGTGCAG	18700 fluorescence intensity (a.u.)
ACCTTGTACTTTTGTCTACATATGTGTCATTCTATCTTGGCGGAGTCACCTAGTGCAG	5120 fluorescence intensity (a.u.)
GCGCGTTGCTGCTGACTCCGGAGCAAAATCGAGCGAGCGCCGGAGTCACCTAGTGCAG	3360 fluorescence intensity (a.u.)
TTCGTGTGCCTAGGAAAATGGTATCCAAACCCCTCAAAATCGGAGTCACCTAGTGCAG	4190 fluorescence intensity (a.u.)
ATGATGATGATCCTGATCCTGATCTTCCTCCTCGATCGACCGGAGTCACCTAGTGCAG	42700 fluorescence intensity (a.u.)
TAAACTTCGGTGGCATGTCATCATCTTCAAACTCATCTTTCGGAGTCACCTAGTGCAG	4670 fluorescence intensity (a.u.)
CATCCCTGGTGCTCTTGGTCTCTTGGCAGCTGTGGAAGGACGGAGTCACCTAGTGCAG	43000 fluorescence intensity (a.u.)
TTGTACAGCAGCGTGCTTCCATATGAGGAAATCCACTTCTCGGAGTCACCTAGTGCAG	44200 fluorescence intensity (a.u.)
ATGTCTCGTTATCTCCTAAACATGTCATTACACTGGAAACCGGAGTCACCTAGTGCAG	3240 fluorescence intensity (a.u.)
CACCCGCACCCGCCCGCACGGCCGCGCCCGCGTCACCACCCGGAGTCACCTAGTGCAG	6150 fluorescence intensity (a.u.)
CTCTTGACCAGCCGAGCGCACCGTCATCAGGCTACATCTCCGGAGTCACCTAGTGCAG	5290 fluorescence intensity (a.u.)
CGATGAGCACCGCAGCGATTGACATATTGCAATATCGTTCCGGAGTCACCTAGTGCAG	3550 fluorescence intensity (a.u.)
TTCAACGGCGCGTGCCGACGTGGCCGCTGCGGCGTGCGTGCGGAGTCACCTAGTGCAG	10300 fluorescence intensity (a.u.)
GTGCAGATCCACTGTCTGCTCATTGGGCTTATTCATGGCTCGGAGTCACCTAGTGCAG	40700 fluorescence intensity (a.u.)
CTTCTTCTTGTGATGCTTATATATGACTATGTATGTAGTGCGGAGTCACCTAGTGCAG	3940 fluorescence intensity (a.u.)
AAATGGCCTTGCACACCTTGTCATTGAAATTAAGAACAAACGGAGTCACCTAGTGCAG	6400 fluorescence intensity (a.u.)
CATCCACGTGGTGCCGCACCTAACCAGCGTAGCAGTTGCTCGGAGTCACCTAGTGCAG	5710 fluorescence intensity (a.u.)
TTATTTCTACTGCCACGTAGGTGCCACGTCAACGCCACGTCGGAGTCACCTAGTGCAG	37400 fluorescence intensity (a.u.)
TGATACATTACTCAAGGAAACAGTCACACAGTCTATCACGCGGAGTCACCTAGTGCAG	3200 fluorescence intensity (a.u.)
TGAGCACCTCATCCACGCGTCATGCATCTGTGTCGGGGCTCGGAGTCACCTAGTGCAG	45200 fluorescence intensity (a.u.)
GTTGGGGCGCCTCTGGGGCTGTCCACGTCGGATAGCTACACGGAGTCACCTAGTGCAG	20700 fluorescence intensity (a.u.)
